Measured values reported in ChEMBL document CHEMBL3433997, “St. Jude Leishmania screening dataset” (2016).

Each compound was assayed against Solute carrier family 2, facilitated glucose transporter member 1 (Homo sapiens) (UniProt P11166) (assay: ST_JUDE_LEISH: Cytotoxicity at 2uM final concentration against transgenic Leishmania Mexicana promastigotes LmGLUT1 that are glucose transport deficient and complemented with the human glucose transporter GLUT1. Activity is measured by DNA content using SYBR green in vitro).
Solute carrier family 2, facilitated glucose transporter member 1 (Homo sapiens), sequence (P11166 whole entry): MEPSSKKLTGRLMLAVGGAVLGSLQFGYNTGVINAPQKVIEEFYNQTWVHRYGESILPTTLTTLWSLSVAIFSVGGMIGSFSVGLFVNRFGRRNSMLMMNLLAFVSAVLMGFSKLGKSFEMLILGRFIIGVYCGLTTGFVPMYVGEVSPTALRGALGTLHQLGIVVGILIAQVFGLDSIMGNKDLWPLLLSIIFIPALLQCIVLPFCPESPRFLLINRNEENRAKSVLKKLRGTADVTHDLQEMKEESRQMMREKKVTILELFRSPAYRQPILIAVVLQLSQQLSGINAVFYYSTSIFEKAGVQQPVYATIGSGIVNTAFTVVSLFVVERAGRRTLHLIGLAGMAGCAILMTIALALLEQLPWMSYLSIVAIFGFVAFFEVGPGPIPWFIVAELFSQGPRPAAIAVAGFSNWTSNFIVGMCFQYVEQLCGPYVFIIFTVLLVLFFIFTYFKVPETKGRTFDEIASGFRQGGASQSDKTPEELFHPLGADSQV
Assay type: functional
Work on CCOc1cc(C(=O)NCCN2CCCCC2)ccc1-c1nc2cc(Cl)ccc2[nH]1 yielded an inhibition of 1.06%.
For Cc1cc2nc(-c3ccc(/C=C/C(=O)NCCCc4ccccc4)cc3)[nH]c2cc1C, the inhibition was 4.43%.
With CCCOc1ccc(CCCON2C(N)=NC(N)=NC2(C)C)cc1 the inhibition was 7.95%.
N=C(NCc1ccc(O)cc1)Nc1nc(-c2ccc(OCCCn3ccnc3)cc2)cs1 showed an inhibition of 1.63%.
CC(C)(CN)c1nc(-c2ccc(Cl)c(O)c2)c(-c2ccncc2)[nH]1 gave an inhibition of -2.49%.
For COc1cc(NC(=O)/C=C/c2ccccc2OC(F)(F)F)cc(OCCN2CCC(O)(c3ccccc3)CC2)c1, the inhibition was 7.57%.
Work on Cc1noc(=O)c2ccc(NC(=O)C(O)(CSc3ccccc3)CC(C)C)cc12 (stereo not given) yielded an inhibition of 6.92%.
With CC(=O)Nc1nc(C(=O)Nc2ccc(-c3cccc(-c4nc5cc(F)ccc5[nH]4)c3)cc2)cs1 the inhibition was 2.47%.
Compound Cc1ccc(CN2CCC(C(=O)Nc3ccc(-c4cc5ccccc5[nH]4)cc3)CC2)o1 has an inhibition of 17.3%.
For Cc1c[nH]c(CCNC(=O)c2cc(-c3ccc(Cl)cc3)cs2)n1, the inhibition was 2.64%.
O=c1cc(NCCCNCc2cccc(OC(F)(F)C(F)F)c2)[nH]c2ccccc12 was tested, and the inhibition was 6.11%.
In the case of C[C@@H](N/C(=N\c1ccccc1Cl)Nc1ccc(C#N)cc1O)c1ccc(Br)cc1, the inhibition is reported as 6.22%.
In the case of COc1cccc(CNC(=O)[C@H]2CNCCN2C(=O)CCCc2ccccc2)c1, the inhibition is reported as 3.03%.
CN1CCN(CC2(Nc3nccc(NCc4ccc(Cl)cc4Cl)n3)CCCCC2)CC1 gave an inhibition of 6.66%.
In the case of Cc1cc(N[C@@H](Cc2ccccc2)C(=O)NCCOc2ccccc2)nc(NCCOc2ccccc2)n1, the inhibition is reported as 1.88%.
Cc1cc(N[C@@H](CC(C)C)C(=O)NCc2cccc(F)c2)nc(NCC2CCCCC2)n1 showed an inhibition of 5.8%.
Work on CCOc1ccc2[nH]c(C)cc(=NN=Cc3ccc(Cl)cc3)c2c1 yielded an inhibition of -0.27%.
Nc1cc(-c2ccc(Br)cc2O)nc2ccccc12 gave an inhibition of 1.51%.
In the case of O=C(NCc1ccc(C(=O)N2CCC(N3CCCCC3)CC2)cc1)c1cc(-c2cccc(C(F)(F)F)c2)ccc1O, the inhibition is reported as 7.73%.
In the case of CC1CCC(C(C)C)C(OC(=O)CSc2nnc3c(n2)[nH]c2ccccc23)C1 (stereo not given), the inhibition is reported as -1.05%.
For Cc1cc(Nc2ccc(Oc3ccc(Cl)cc3)cc2)nc(N)n1, the inhibition was 3.89%.
Cc1c(F)cc(C(=O)NC2CC2)cc1-c1ccc2c(c1)c(C)nn2S(=O)(=O)c1cccs1 was tested, and the inhibition was 4.6%.
For COc1ccc(-c2ccc(NC(=O)c3ccc(C#N)cc3)cc2)cc1CN(C)CCN(C)C, the inhibition was 6.36%.
Work on N#Cc1cncc(-c2nc3c(N4CCN(c5cnccn5)CC4)cccc3n2CCNCc2ccccc2)c1 yielded an inhibition of 2.77%.
In the case of CCCCCCCN(Cc1ccc(OC(C)(C)C(=O)OCC)cc1)C(=O)Nc1ccccc1OC(F)(F)F, the inhibition is reported as 0%.
With COc1ccc(OC)c2c1CC1NCC2c2c(OC)ccc(OC)c21 (stereo not given) the inhibition was 2.86%.
Work on Cc1nnc(N2C(=N)SC(=Cc3ccc(-c4ccc(OC(F)(F)F)cc4)o3)C2=O)s1 yielded an inhibition of 4.77%.
CCc1c(C)nc2nc(Cc3cccc(F)c3)nn2c1N1CCN(c2ccccn2)CC1 was tested, and the inhibition was 14.9%.
For COc1ccc(Nc2ccnc3cc(Cl)ccc23)cc1OC, the inhibition was 10.1%.
In the case of O=C(Nc1ccccc1)Nc1ccc(-n2ccc(C(F)(F)F)n2)cc1, the inhibition is reported as 2.55%.
COc1ccc(C2C(C(=O)Nc3ccc(C)cc3Br)c3ccccc3C(=O)N2C)cc1 (stereo not given) gave an inhibition of 3.32%.
Cc1cccc2nc(-c3ccc(-c4cccc(CNCC5CCCO5)c4)s3)[nH]c12 (stereo not given) was tested, and the inhibition was 13%.
Cc1ccc(NC(=O)c2ccc3ncccc3c2)cc1OC1CCN(Cc2ccco2)C1 (stereo not given) showed an inhibition of 0.45%.
Cc1cc(N(C)C)nc(Nc2ccc(NC(=O)Nc3ccccc3)cc2)n1 showed an inhibition of 2.43%.
O=C(O)CCSSc1cccc[n+]1[O-] was tested, and the inhibition was 29.9%.
COc1cccc(-c2cc(-c3ccc(NC(=O)c4ccccc4)cc3)c3c(N)ncnc3n2)c1 was tested, and the inhibition was -0.77%.
CCNc1cc(C(=O)N[C@@H](Cc2ccccc2)[C@H](O)CNCc2cccc(OC)c2)c(OC)c(N2CCCCS2(=O)=O)c1 was tested, and the inhibition was 1.6%.
Compound COc1ccc(CNC2CCN(C)CC2)cc1-c1ccc(S(=O)(=O)NCc2cccnc2)s1 has an inhibition of -1.99%.
Cc1cc(CN2CCC(C(=O)Nc3ccc(-c4nc5ccccc5[nH]4)cc3)CC2)oc1C showed an inhibition of 13.2%.
For Cc1cccc2nc(-c3cccc(-c4ccc(NC(=O)c5ccncc5)cc4)c3)[nH]c12, the inhibition was 2.81%.

Each compound was assayed against Hexose transporter 1 (Plasmodium falciparum) (UniProt O97467) (assay: ST_JUDE_LEISH: Cytotoxicity at 2uM final concentration against transgenic Leishmania Mexicana promastigotes LmPfHT that are glucose transport deficient and complemented with the Plasmodium falciparum hexose transporter. Activity is measured by DNA content using SYBR green in vitro).
Assay type: functional
In the case of CCOc1cc(C(=O)NCCN2CCCCC2)ccc1-c1nc2cc(Cl)ccc2[nH]1, the inhibition is reported as 1.42%.
Work on Cc1cc2nc(-c3ccc(/C=C/C(=O)NCCCc4ccccc4)cc3)[nH]c2cc1C yielded an inhibition of 2.87%.
For CCCOc1ccc(CCCON2C(N)=NC(N)=NC2(C)C)cc1, the inhibition was 13%.
N=C(NCc1ccc(O)cc1)Nc1nc(-c2ccc(OCCCn3ccnc3)cc2)cs1 showed an inhibition of 0.11%.
Work on CC(C)(CN)c1nc(-c2ccc(Cl)c(O)c2)c(-c2ccncc2)[nH]1 yielded an inhibition of 0.02%.
COc1cc(NC(=O)/C=C/c2ccccc2OC(F)(F)F)cc(OCCN2CCC(O)(c3ccccc3)CC2)c1 showed an inhibition of 5.55%.
Work on Cc1noc(=O)c2ccc(NC(=O)C(O)(CSc3ccccc3)CC(C)C)cc12 (stereo not given) yielded an inhibition of 4.78%.
CC(=O)Nc1nc(C(=O)Nc2ccc(-c3cccc(-c4nc5cc(F)ccc5[nH]4)c3)cc2)cs1 was tested, and the inhibition was 2.89%.
In the case of Cc1ccc(CN2CCC(C(=O)Nc3ccc(-c4cc5ccccc5[nH]4)cc3)CC2)o1, the inhibition is reported as 9.24%.
Cc1c[nH]c(CCNC(=O)c2cc(-c3ccc(Cl)cc3)cs2)n1 was tested, and the inhibition was 0.26%.
For O=c1cc(NCCCNCc2cccc(OC(F)(F)C(F)F)c2)[nH]c2ccccc12, the inhibition was 7.27%.
C[C@@H](N/C(=N\c1ccccc1Cl)Nc1ccc(C#N)cc1O)c1ccc(Br)cc1 was tested, and the inhibition was 5.06%.
Compound COc1cccc(CNC(=O)[C@H]2CNCCN2C(=O)CCCc2ccccc2)c1 has an inhibition of -0.14%.
For CN1CCN(CC2(Nc3nccc(NCc4ccc(Cl)cc4Cl)n3)CCCCC2)CC1, the inhibition was 7.74%.
Work on Cc1cc(N[C@@H](Cc2ccccc2)C(=O)NCCOc2ccccc2)nc(NCCOc2ccccc2)n1 yielded an inhibition of 0.27%.
Cc1cc(N[C@@H](CC(C)C)C(=O)NCc2cccc(F)c2)nc(NCC2CCCCC2)n1 gave an inhibition of 4.61%.
CCOc1ccc2[nH]c(C)cc(=NN=Cc3ccc(Cl)cc3)c2c1 gave an inhibition of 0.45%.
With Nc1cc(-c2ccc(Br)cc2O)nc2ccccc12 the inhibition was 0.65%.
Work on O=C(NCc1ccc(C(=O)N2CCC(N3CCCCC3)CC2)cc1)c1cc(-c2cccc(C(F)(F)F)c2)ccc1O yielded an inhibition of 6.4%.
CC1CCC(C(C)C)C(OC(=O)CSc2nnc3c(n2)[nH]c2ccccc23)C1 (stereo not given) gave an inhibition of -0.14%.
Compound Cc1cc(Nc2ccc(Oc3ccc(Cl)cc3)cc2)nc(N)n1 has an inhibition of 5.01%.
With Cc1c(F)cc(C(=O)NC2CC2)cc1-c1ccc2c(c1)c(C)nn2S(=O)(=O)c1cccs1 the inhibition was 3.16%.
For COc1ccc(-c2ccc(NC(=O)c3ccc(C#N)cc3)cc2)cc1CN(C)CCN(C)C, the inhibition was 4.84%.
N#Cc1cncc(-c2nc3c(N4CCN(c5cnccn5)CC4)cccc3n2CCNCc2ccccc2)c1 gave an inhibition of 1.47%.
CCCCCCCN(Cc1ccc(OC(C)(C)C(=O)OCC)cc1)C(=O)Nc1ccccc1OC(F)(F)F showed an inhibition of -1.12%.
Compound COc1ccc(OC)c2c1CC1NCC2c2c(OC)ccc(OC)c21 (stereo not given) has an inhibition of 2.69%.
Cc1nnc(N2C(=N)SC(=Cc3ccc(-c4ccc(OC(F)(F)F)cc4)o3)C2=O)s1 showed an inhibition of 2.59%.
CCc1c(C)nc2nc(Cc3cccc(F)c3)nn2c1N1CCN(c2ccccn2)CC1 was tested, and the inhibition was 12%.
For COc1ccc(Nc2ccnc3cc(Cl)ccc23)cc1OC, the inhibition was 10.7%.
With O=C(Nc1ccccc1)Nc1ccc(-n2ccc(C(F)(F)F)n2)cc1 the inhibition was 2.63%.
COc1ccc(C2C(C(=O)Nc3ccc(C)cc3Br)c3ccccc3C(=O)N2C)cc1 (stereo not given) showed an inhibition of 2.08%.
For Cc1cccc2nc(-c3ccc(-c4cccc(CNCC5CCCO5)c4)s3)[nH]c12 (stereo not given), the inhibition was 11.4%.
Work on Cc1ccc(NC(=O)c2ccc3ncccc3c2)cc1OC1CCN(Cc2ccco2)C1 (stereo not given) yielded an inhibition of 1.05%.
With Cc1cc(N(C)C)nc(Nc2ccc(NC(=O)Nc3ccccc3)cc2)n1 the inhibition was 3.74%.
With O=C(O)CCSSc1cccc[n+]1[O-] the inhibition was 48.3%.
Work on COc1cccc(-c2cc(-c3ccc(NC(=O)c4ccccc4)cc3)c3c(N)ncnc3n2)c1 yielded an inhibition of 0.31%.
With CCNc1cc(C(=O)N[C@@H](Cc2ccccc2)[C@H](O)CNCc2cccc(OC)c2)c(OC)c(N2CCCCS2(=O)=O)c1 the inhibition was 2.79%.
In the case of COc1ccc(CNC2CCN(C)CC2)cc1-c1ccc(S(=O)(=O)NCc2cccnc2)s1, the inhibition is reported as 0.85%.
Compound Cc1cc(CN2CCC(C(=O)Nc3ccc(-c4nc5ccccc5[nH]4)cc3)CC2)oc1C has an inhibition of 16%.
Compound Cc1cccc2nc(-c3cccc(-c4ccc(NC(=O)c5ccncc5)cc4)c3)[nH]c12 has an inhibition of 2.24%.
